Measurements published in publication PMC5540273 (PLoS ONE, 2017).

Assays:
Settings in all cases: concentration: 1 μM, replicates: in singlicate; n = 1
[1] = tested on: T1, RSK4(Kin.Dom.1-N-terminal)
T1 construct: gene RPS6KA6

[2] = tested on: T2, RSK4(Kin.Dom.2-C-terminal)
T2 construct: gene RPS6KA6

S6K1 = tested on: S6K1
SBK1 = tested on: SBK1
SGK2 = tested on: SGK2
SGK3 = tested on: SGK3
SGK = tested on: SGK
SIK2 = tested on: SIK2
SIK = tested on: SIK
SLK = tested on: SLK
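Also: KINOMEscan kinase panel screen.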

Structure (SMILES)	%Inh [1] [%]	%Inh [2] [%]	%Inh (S6K1) [%]	%Inh (SBK1) [%]	%Inh (SGK2) [%]	%Inh (SGK3) [%]	%Inh (SGK) [%]	%Inh (SIK2) [%]	%Inh (SIK) [%]	%Inh (SLK) [%]
O=C(O)C(F)(F)F.O=c1[nH]ccc2nc(N[C@@H]3CCNC3)nc(Nc3cc(Cl)cc(Cl)c3)c12 [GSK2188764]	96.3	32	94.3	91.5	96.4	99.5	99.9	54	1	98.9
O=C(Nc1n[nH]c2nc(-c3cccc(O)c3)ccc12)C1CC1 [SB-711805]	52	14	0	4	14	13	28	0	0	48
Cc1ccc(NC(=O)c2cccc(N3CCCCC3)c2)cc1-c1ccc(C(=O)NCC2CC2)cc1 [GSK1917008]	0	37	8	10	11	7	0	93.3	8	10
O=C1NC(=O)C(c2ccccc2Cl)=C1Nc1cccc(Cl)c1 [SB-342409]	0	9	7	8	0	5	0	0	5	96.5
Cc1ccc(Nc2ccnc(Nc3ccc(C)c(F)c3)n2)cc1O.Cl [GW582868]	0	0	0	6	0	0	1	100	0	41
NCCC(NC(=O)c1cc(Br)c(-c2ccnc3[nH]ccc23)s1)c1ccccc1.O=C(O)C(F)(F)F.O=C(O)C(F)(F)F (stereo not drawn) [GSK1307810]	53	4	48	66	67	64	78	0	0	16
CN(c1ccc(NC(=O)Nc2cccc(Cl)c2)cc1)c1ccnc(N)n1.Cl [GW830707]	0	0	0	3	0	0	0	0	0	20
O=C(Nc1n[nH]c2cc(-c3cccs3)ccc12)C1CC1 [SB-731284]	39	13	61	13	0	37	18	0	0	0
COc1cccc(-c2nc(-c3ccccc3)[nH]c2-c2ccncc2)c1 [SB-610250]	0	63	19	9	40	0	31	0	1	6
COc1ccc(C2=C(Nc3cccc(O)c3)C(=O)NC2=O)cc1 [SB-390766]	0	20	17	8	11	9	0	0	0	27
CN(C)CCNS(=O)(=O)c1ccc(-c2ccnc3[nH]ccc23)cc1 [GSK977620]	25	22	32	47	0	32	4	11	14	71
CNc1nccc(-c2ccc3c(N)n[nH]c3c2)n1 [GSK2206003]	59	24	0	36	6	38	36	9	0	69
Cn1cc(-c2cnc(N)c3c(-c4ccc5c(c4)CCN5C(=O)Cc4ccccc4)csc23)cn1 [GSK2593074]	0	18	16	0	6	0	21	9	42	69
Cc1ccc(O)cc1Nc1ccnc2cc(-c3ccc(CN4CCCCC4)o3)ccc12 [GW557777]	0	87	0	0	0	0	1	83	97.8	34
O=C(Nc1c(F)cccc1F)c1cc(C(=O)c2ccccc2F)c[nH]1 [GSK1326180]	1	0	0	52	18	5	11	0	0	0
Cc1ccc(O)cc1Nc1ccnc2ccc(C(C)(C)C)cc12 [GW856805]	31	1	13	53	13	1	25	0	42	12
Cc1ccc(NC(=O)c2ccnc(N3CCCCC3)c2)cc1-c1ccc(C(=O)NCC2CC2)cc1 [GW775610]	0	39	19	0	5	0	0	0	0	5

Structure (SMILES)	%Inh [1] [%]	%Inh [2] [%]	%Inh (S6K1) [%]	%Inh (SBK1) [%]	%Inh (SGK2) [%]	%Inh (SGK3) [%]	%Inh (SGK) [%]	%Inh (SIK2) [%]	%Inh (SIK) [%]	%Inh (SLK) [%]
CN(c1ccc2c(c1)nc(NCc1ccccc1)n2C)c1ccnc(Nc2ccc(CS(C)(=O)=O)cc2)n1.Cl [GW811603]	0	0	0	0	24	0	13	10	9	38
CC(C)c1nc(-c2cccc(NS(=O)(=O)c3c(F)cccc3F)c2)c(-c2ccnc(Nc3ccc(N4CCOCC4)nc3)n2)s1.Cl [GSK1723980]	0	19	29	20	0	15	34	90.8	99.4	73
Cn1cc(-c2ccc3c(c2)CCN3C(=O)Cc2cc(F)cc(F)c2F)c2c(N)ncnc21 [GSK2634140]	0	0	17	16	4	0	0	0	8	60
Nc1ncc(-c2cn[nH]c2)c2scc(-c3ccc4c(c3)CCN4C(=O)Cc3ccccc3)c12 [GSK2593067]	0	0	8	0	0	0	0	0	59	73
Cc1ccc(NC(=O)c2ccc(Cl)c(Cl)c2)cc1-c1ccc(C(=O)Nc2ccncc2)cc1 [GSK1398460]	0	23	0	15	0	14	0	9	8	29
CN(c1ccc(NC(=O)N2CCN(CCCN3CCOCC3)CC2)cc1)c1ccnc(Nc2ccc(CS(C)(=O)=O)cc2)n1.Cl [GW830899]	0	0	0	0	0	0	0	9	8	47
CCn1c(-c2nonc2N)nc2c(-c3ccccc3)ncc(OCCCN)c21.O=C(O)C(F)(F)F.O=C(O)C(F)(F)F [GSK260205]	67	90.3	44	9	0	71	1	36	11	99.1
Fc1cc(Cl)ccc1Nc1ccnc2cc(-c3ccc(CN4CCSCC4)o3)ccc12 [GW560106]	0	87	0	0	0	0	0	81	97.2	65
Cc1nn2c(=O)cc(N3CCO[C@H](C)C3)nc2n1Cc1cccc(Cl)c1Cl [GSK2373693]	0	0	4	89	1	0	0	0	0	4
CC(C)c1nc(-c2ccc(F)c(NS(=O)(=O)c3c(F)cccc3F)c2)c(-c2ccnc(Nc3ccc(N4CCOCC4)nc3)n2)s1 [GSK1804250]	0	16	3	25	8	20	25	88	99.5	91.4
Cc1cccc(Nc2nc(N[C@H]3CCCC[C@H]3N)ncc2C(N)=O)c1.Cl [GSK986310]	12	30	16	71	4	0	0	26	53	72
c1ccc(Oc2ccc(Nc3ccnc4cc(-c5ccc(CN6CCCCC6)o5)ccc34)cc2)nc1 [GW567143]	0	1	6	25	6	0	0	70	97.4	36
O=C(Nc1n[nH]c2nc(-c3ccccc3)ccc12)C1CC1 [SB-708999]	30	1	17	9	15	47	23	0	28	12
CCn1cnc2c(NCc3ccccc3)ncnc21 [SKF-96418]	9	0	17	0	2	3	2	0	0	0
Nc1cccc(-c2ccc3c(N)n[nH]c3c2)c1 [GSK2193613]	0	25	0	8	0	34	33	0	0	2
N#Cc1cnc2cc(-c3cnc(CNCCN4CCOCC4)s3)ccc2c1Nc1ccc(Oc2ccccc2)cc1 [GW664114]	11	14	61	1	0	4	1	16	45	67
